# Hit rate of the full screen: of about 650,000 compounds, about 6,800 (1%) were called active. This is one part of a sample in which actives are shown more often than they occur. Rule as the data show it: active = activation above about 4.9%; inactive = the rest.
# Target: G-protein coupled receptor 151 (Homo sapiens) (UniProt Q8TDV0)
# Assay: activators of human GPR151, primary screen, cell-based, PathHunter beta-arrestin, luminescence (AID 1508602);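 also: 0% = median of compound wells and 100% = cells with positive control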
# Conditions: PathHunter beta-arrestin GPR151 cells, at 11.2 µM, active compounds read high
# Sequence of G-protein coupled receptor 151 (Homo sapiens) (Q8TDV0 whole entry, looked up): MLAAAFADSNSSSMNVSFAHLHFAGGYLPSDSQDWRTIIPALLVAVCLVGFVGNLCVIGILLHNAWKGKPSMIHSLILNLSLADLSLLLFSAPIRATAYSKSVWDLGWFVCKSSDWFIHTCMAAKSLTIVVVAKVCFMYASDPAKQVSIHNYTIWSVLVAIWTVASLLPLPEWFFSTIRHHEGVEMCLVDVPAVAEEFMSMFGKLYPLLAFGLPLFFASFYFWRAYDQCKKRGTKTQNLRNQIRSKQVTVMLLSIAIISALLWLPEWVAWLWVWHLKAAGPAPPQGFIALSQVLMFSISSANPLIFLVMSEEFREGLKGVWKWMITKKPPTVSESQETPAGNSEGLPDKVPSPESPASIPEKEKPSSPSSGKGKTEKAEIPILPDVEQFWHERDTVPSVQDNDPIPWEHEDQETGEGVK
row,Structure (SMILES),activation
1,O=C(c1cccc(N2C(=O)c3ccccc3C2=O)c1)N1CCOCC1,-0.354% (inactive)
2,O=C(CN(c1cccc([N+](=O)[O-])c1)S(=O)(=O)c1ccccc1)N1CCOCC1,0.197% (inactive)
3,CCN(CC)C(=O)C1CCCN(c2cc(NCCN(C(C)C)C(C)C)nc(N)n2)C1 (centres undefined),4.23% (inactive)
4,Cc1cc(C)nc(SCC(=O)N/N=C/c2ccc(Cl)cc2Cl)n1,0.39% (inactive)
5,CCNc1nc(NC(C)C)nc(OCCOC(C)=O)n1,5.11% (active)
6,COC(=O)c1cccc(-n2c3nc(=O)[nH]c(=O)c-3cc3ccccc32)c1,-0.76% (inactive)
7,CCOc1ccc(C2=C(C(=O)CC)Sc3nnc(CC)n3N2C(=O)CC)cc1,-0.342% (inactive)
8,O=C(Nc1ccc2oc(-c3cccc(I)c3)nc2c1)c1cc(Br)ccc1Cl,-0.461% (inactive)
9,O=C1N(CC2CCCCC2)CCN1c1ccc(C(F)(F)F)cn1,-0.812% (inactive)
10,CC(C)NC(=O)/C=C/c1ccccc1Cl,5.07% (active)
11,CC(=O)c1c(C)[nH]c(C(=O)N2CCN(c3ccc(Cl)cc3)CC2)c1C,5.19% (active)
12,CC1(C)CC(=O)c2cc(C(=O)Nc3cccc(F)c3)c(=O)n(-c3ccccc3)c2C1,0.451% (inactive)
13,CCN1CCN(C(=O)c2cc3c(=O)n(C)c4ccccc4c3s2)CC1,0.989% (inactive)
14,O=C(c1cccc(NS(=O)(=O)c2ccc(Cl)cc2)c1)N1CCCC1,-1.72% (inactive)
15,O=C(CCCCn1c(=O)[nH]c2ccccc2c1=O)N1CCN(c2cccc(Cl)c2)CC1,-0.11% (inactive)
16,CCc1cc(C(=O)N2CCCCC2C)cs1 (centres undefined),1.3% (inactive)
17,CNC(=O)c1ccc(CN(c2ccc(C)c(C)c2)S(C)(=O)=O)cc1,0.29% (inactive)
18,COc1ccc(NC(=S)NC(=O)c2ccc([N+](=O)[O-])cc2)c(OC)c1,3.1% (inactive)
19,CCOc1ccc(-c2cc(C(=O)NCCCN3CCN(C)CC3)c3ccccc3n2)cc1,2.73% (inactive)
20,CCN1CCN(C(C)C(=O)Nc2cc(C)on2)CC1 (centres undefined),-5.25% (inactive)
21,O=C(Nc1ccc(S(=O)(=O)Nc2ncccn2)cc1)c1cncc(Br)c1,-0.902% (inactive)
22,COc1cccc(C(=O)COC(=O)c2c3c(nc4ccccc24)CCCC3)c1,1.21% (inactive)
23,Cc1ccc(NC(=O)C2(C)CC3c4ccccc4C2c2ccccc23)cc1C (centres undefined),-0.659% (inactive)
24,O=C(Nc1ccc(Cl)cc1F)c1ccc(SCC(=O)N2CCCCC2)c([N+](=O)[O-])c1,2.3% (inactive)

row,Structure (SMILES),activation
1,O=C(COc1ccc([N+](=O)[O-])cc1)Nc1ccc2oc(-c3cccc(F)c3)nc2c1,6.49% (active)
2,CCCNc1nc(Cl)nc2c1ncn2Cc1ccc(C(F)(F)F)cc1,0.16% (inactive)
3,O=C(O)c1ccc(-c2nc(-c3cccs3)c(-c3cccs3)[nH]2)cc1,1.43% (inactive)
4,O=S(=O)(NCC(c1cccnc1)N1CCN(c2ccccc2)CC1)c1ccc(F)cc1 (centres undefined),-1.39% (inactive)
5,NC(=O)c1c(NC(=O)CN(C(=O)c2ccco2)C2CCCC2)sc2c1CCCC2,3.42% (inactive)
6,O=C(COc1ccc(S(=O)(=O)Nc2ccc(F)cc2)cc1)NC1CCCC1,1.64% (inactive)
7,Cc1[nH]n(-c2nc3c(c(=O)[nH]2)CCCC3)c(=O)c1CCO,-1.77% (inactive)
8,Cc1ccccc1Cn1cc(SCC(=O)N2CCCC2)c2ccccc21,-1.67% (inactive)
9,COc1ccccc1/C=C(/C#N)c1nc2ccccc2[nH]1,-0.79% (inactive)
10,CCc1cc2c(=O)c(-c3ccc4c(c3)OCO4)c(C)oc2cc1OC1OC(CO)C(O)C(O)C1O (centres undefined),0.749% (inactive)
11,C/C=C/C=C/C(=O)N1C(=O)C(=O)c2ccccc21,-4.81% (inactive)
12,O=C(Nc1ccc(-c2nnc3n2CCCCC3)cc1)c1ccc(Br)o1,-0.517% (inactive)
13,COc1cccc(/C=C/C(=O)c2cc3ccccc3oc2=O)c1,-0.0229% (inactive)
14,CCOC(=O)c1ccc(-n2c(C)c(C)n3c4c(=O)n(CC)c(=O)n(C)c4nc23)cc1,1.57% (inactive)
15,C/C(N)=C1\C(=O)C(=O)N(C)C1c1ccccc1 (centres undefined),-1.33% (inactive)
16,Cn1c(SCCN2CCCCC2)nnc1C1CCN(C/C=C/c2ccco2)CC1,1.24% (inactive)
17,C(=N\N1CCN(c2ccccn2)CC1)/C1=C(N2CCOCC2)C(=C/c2ccccc2)/CC1,6.77% (active)
18,COC(=O)c1ccc2c(=O)n(CCN3CCOCC3)c(SCc3cc(C(C)=O)ccc3OC)nc2c1,-0.152% (inactive)
19,CS(=O)(=O)N(CC(=O)Nc1ccc(F)cc1F)c1ccc(F)cc1,7.88% (active)
20,CCCOc1ccc(-c2ccc(-c3noc(-c4ccc(OCC)cc4)n3)cc2)cc1,-1.32% (inactive)
21,NC(=O)c1nc(-c2cccc(Cl)c2)nc2c1[nH]c(=O)n2-c1ccccc1,-0.457% (inactive)
22,CCN(CC)C(=O)C1CCCN(c2cc(N)nc(N)n2)C1 (centres undefined),6.79% (active)
23,CCOC(=O)C1(Cc2cccc(OC)c2)CCCN(C(=O)COc2ccccc2OC)C1 (centres undefined),2.47% (inactive)
24,COCCNC(=S)N1CCN(c2ccccc2OC)CC1,12.1% (active)

row,Structure (SMILES),activation
1,CCc1ccc(NC(=O)CN2C(=O)CSC(C)C2=O)cc1 (centres undefined),-0.109% (inactive)
2,CC1CCN(CC(=O)Nc2ccc(Cl)cc2)CC1,-1.21% (inactive)
3,CCn1c(SCC(=O)Nc2ccccc2Cl)nnc1-c1ccccc1N,0.603% (inactive)
4,CCN(Cc1ccccc1)C(=O)Nc1ccc(-c2cn[nH]c2)cc1OCCN(C)C,0.0869% (inactive)
5,N#Cc1ccccc1OCC(=O)OCC(=O)Nc1ncc(Cl)cc1Cl,0.379% (inactive)
6,Cc1cc(N2C(=O)c3ccc(Oc4ccc(NC(=O)CSc5ccc(Cl)cc5)cc4)cc3C2=O)no1,1.59% (inactive)
7,CC(C)CC(C(=O)Nc1ccc(Cl)cc1)N1C(=O)c2ccccc2C1=O (centres undefined),-0.915% (inactive)
8,O=C(CSc1ccc(F)cc1)Nc1cccc2ccccc12,7.44% (active)
9,CCOc1ccc(NS(=O)(=O)c2ccc(Cl)cc2)cc1,2.4% (inactive)
10,O=C(O)C1CCC(CNc2nc(=S)[nH]c3ccccc23)CC1 (centres undefined),-0.367% (inactive)
11,COc1ccc(COC(=O)NNC(=O)c2cccc(Cl)c2)cc1,6.17% (active)
12,CN(CC(=O)Nc1ccccc1Cl)S(=O)(=O)c1ccc(F)cc1,-1.27% (inactive)
13,COc1ccc(C2/C(=C(\O)c3ccc(Br)cc3)C(=O)C(=O)N2c2nccs2)cc1OC (centres undefined),-0.318% (inactive)
14,COc1ccc2nc(/C(C#N)=C\c3cc4c(cc3OC)OCO4)[nH]c2c1,5.68% (active)
15,O=C(NCCc1c[nH]c2ccccc12)c1cccs1,-0.507% (inactive)
16,COc1cccc(C(=O)Nc2ccc3oc(-c4ccccc4)nc3c2)c1,-0.935% (inactive)
17,O=C(Cc1ccccc1)N1CCCc2ccccc21,0.472% (inactive)
18,O=C(NCCc1ccccn1)c1cn2ccsc2n1,0.225% (inactive)
19,CCC(=O)Nc1cc(C(=O)O)ccc1C,5.86% (active)
20,Cc1cccc(CN[C@H]2C[C@H]3C(=O)N[C@@H](CC(C)C)C(=O)N3C2)c1,1.59% (inactive)
21,O=C(Nc1ccccc1C(F)(F)F)c1cc(S(=O)(=O)N2CCCCCC2)ccc1F,0.584% (inactive)
22,Cc1cnc(Nc2ccc(N3CCOCC3)cc2)nc1NCc1cccc(C(F)(F)F)c1,6.5% (active)
23,Cc1cccc(NC(=O)CSc2ncn[nH]2)c1,-0.535% (inactive)
24,CCN1CCCC1CNc1nc(=S)[nH]c2ccccc12 (centres undefined),9.1% (active)

row,Structure (SMILES),activation
1,COc1ccc(OC)c(NC(=O)Cn2c(=O)n(Cc3ccccc3)c(=O)c3ccccc32)c1,-0.558% (inactive)
2,CCN1/C(=C/c2ccc3cc(C)ccc3[n+]2CC)Sc2ccc(OC)cc21,1.84% (inactive)
3,O=C(CSc1nc2ccccc2c(=O)n1CCCN1CCN(c2cccc(Cl)c2)CC1)N1CCCCCC1,0.298% (inactive)
4,O=c1cc(-c2cc3cc(Cl)ccc3oc2=O)c2ccc(O)cc2o1,-0.104% (inactive)
5,Cc1ccc(N2C(=O)CC(NCCN3CCOCC3)C2=O)cc1 (centres undefined),14% (active)
6,COC(=O)/C=C1/C(=O)Nc2ccccc21,-0.452% (inactive)
7,O=C(COc1ccc(Br)cc1CO)NCC(F)(F)F,8.84% (active)
8,CCOc1ccc2cc(C#N)c(SCC(=O)Nc3ccccc3C(=O)OC)nc2c1,-0.792% (inactive)
9,COc1ccccc1NC(=O)CSc1nnc(-c2ccc(O)cc2)o1,-0.782% (inactive)
10,Cc1ccc(-c2nc(-c3ccccc3Cl)no2)cc1,0.675% (inactive)
11,CCOc1ccc(C(c2sc3nc(C)nn3c2O)N2CCCC2)cc1OC (centres undefined),0.827% (inactive)
12,CC(C)[C@@H](N)Cn1nc(-c2cccs2)ccc1=O,0.507% (inactive)
13,CCc1ccc(N2N=C(C)/C(=C\c3ccc(-c4ccc5c(c4)C(=O)NC5=O)o3)C2=O)cc1,6.36% (active)
14,CC(C)CNC(=O)c1ccccc1NC(=O)c1ccc([N+](=O)[O-])cc1,1.87% (inactive)
15,Cc1nc2cc(C(=O)NCc3ccc4c(c3)OCO4)ccc2n1-c1ccc(OCc2ccccc2)cc1,9.26% (active)
16,CCOc1ccccc1/C=C1/NC(=S)NC1=O,0.436% (inactive)
17,COCc1c(C(=O)N/N=C/c2cccc(F)c2)nnn1-c1nonc1N,-0.56% (inactive)
18,CCC(=O)N1CCc2cc(S(=O)(=O)CCC(=O)Nc3ccc(C(=O)OC)cc3)ccc21,0.246% (inactive)
19,Cc1ccc(C(C)(C)C)c(OCCN2CCNCC2)c1,0.932% (inactive)
20,CCOc1ccc(-n2c(C)nc3cc(C(=O)NCC(OCC)OCC)ccc32)cc1,-0.917% (inactive)
21,COC(=O)C1=CN(Cc2ccc(Cl)cc2)C=C(C(=O)OC)C1c1cc(OC)c(O)c(OC)c1,8.56% (active)
22,COc1cccc(NC(=O)CSc2nnc(-c3ccc(NS(C)(=O)=O)cc3)o2)c1,0.627% (inactive)
